# Screens (PubChem)
# Compounds with a hit are over-represented: about 4.1% of the library has one in this group of screens.
# Mdm2-MdmX inh: inhibitors of human Mdm2-MdmX association, primary screen, cell-based, luminescence, split luciferase, SaOS-2, uHTS | Protein Mdm4 (Homo sapiens) + E3 ubiquitin-protein ligase Mdm2 (Homo sapiens), … | SaOS-2 split-luciferase Mdm2/MdmX complementation | inhibition, % at 8 µM | 330,000 tested, 3% active;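 active = inhibition of at least 50% at 8 µM in the primary screen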
# Jurkat NFkB inh: inhibitors of induced NF-kB luciferase reporter, primary screen, TCR NF-kB activation inhibitor project, cell-based, luminescence, uHTS. Jurkat, PMA/ionomycin-induced NF-kB luciferase reporter. inhibition, % at 4 µM. 330,000 tested, 0.53% active. AID 435003, 2010; in the data active = inhibition above about 50%
# aSyn 5UTR inh: MLPCN primary screen, SNCA 5' untranslated region | alpha-synuclein 5'UTR reporter, inhibitor activity | 300,000 tested, 0.82% active | AID 1813, 2009 | inhibition, % (tested at 7.5 µM); in the data active = inhibition above about 60%;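 also: H4 neuroglioblastoma cells stably carrying SNCA 5'UTR luciferase fusion; 0% = DMSO wells and 100% = positive control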
# Gli-Sufu antag: Gli-Sufu pathway antagonists, primary screen, luciferase luminescence, Sufu-KO-LIGHT cells, uHTS. AID 588413, 2011. inhibition, % at 5 µM. 340,000 tested, 0.74% active. Sufu-KO-LIGHT fibroblasts, Gli luciferase reporter luminescence;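 active = inhibition above about 55%, limit read from the data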;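 also: 0% = DMSO-treated cells and 100% = wells with medium but no cells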
# KLF5 inhibitor: KLF5 expression inhibitors, primary screen, DLD-1 cells, luminescence. DLD-1 KLF5 promoter-luciferase reporter. 290,000 tested, 0.23% active. AID 1700, 2009. inhibition, % at 5 µM;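 active = inhibition above a per-plate limit of that plate's mean compound inhibition plus 3 SD, cut at about 60% in these data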;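 also: 0% = DMSO wells and 100% = LY294002 at 200 µM; higher means less KLF5 promoter-driven luciferase light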
# 697 NFkB inh: inhibitors of PMA/ionomycin-induced NF-kB reporter, 697 cells, primary screen, B-cell NF-kB inhibitor project, cell-based, luminescence, uHTS; 697 B-cell NF-kB luciferase reporter, 16 h; 330,000 tested, 0.33% active; AID 435022, 2010; inhibition, % at 4 µM; in the data active = inhibition above about 35%
# Mdm2-MdmX conf: Mdm2-MdmX complex disruptors, retested hits, confirmation, luminescence, single concentration; 10,000 tested, 55% active; inhibition, % at 8 µM; shares compounds with Mdm2-MdmX inh; Mdm2-MdmX binding, luminescent assay; in the data active = inhibition above about 40%
# FLuc counter: full-length luciferase signal inhibition, confirmation, counter-screen for Mdm2/MdmX interaction inhibitor project, cell-based, single concentration, SaOS-2; shares compounds with Mdm2-MdmX inh; SaOS-2 full-length luciferase counterscreen, luminescence; inhibition, % at 8 µM; 6,200 tested, 77% active; AID 504607, 2011;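 active = mean inhibition at 8 µM reaching about 37%, which flags the compound as non-specific, limit read from the data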;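 also: p53-null SaOS-2 cells with luciferase driven by a doxycycline-inducible promoter; compound on cells about two nights before reading with doxycycline added after day one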
# * = called active by the depositor; . = not tested or not shown.
SMILES,Mdm2-MdmX inh,Jurkat NFkB inh,aSyn 5UTR inh,Gli-Sufu antag,KLF5 inhibitor,697 NFkB inh,Mdm2-MdmX conf,FLuc counter
Cc1cc(C)cc(OCC(=O)O/N=C(\N)c2cccnc2)c1,.,.,-6.0,1.6,-18.1,.,.,.
Cc1ccc(-c2nc(C3CCN(S(=O)(=O)c4ccc(C(F)(F)F)cc4)CC3)no2)cc1,55.8*,-1.3,6.4,4.9,-34.1,17.9,2.6,.
COCCN(C(=O)COC(=O)/C=C/c1ccc2ccccc2n1)c1c(N)n(Cc2ccccc2)c(=O)[nH]c1=O,54.1*,5.9,-25.8,-1.9,-24.1,6.9,39.2,.
CN1CC(c2ccccn2)C2(SC(=S)N(Cc3ccccc3)C2=O)C12C(=O)Nc1ccccc12 (centres undefined),20.8,9.2,-45.0,5.1,-15.0,6.2,.,.
Cc1noc(C)c1COc1ccc(C(=O)N2CCCC(C(F)(F)F)C2)cc1 (centres undefined),13.9,11.8,-9.0,-0.9,-15.0,0.2,.,.
CCCCCCC(=O)NNC(=O)c1c(O)c2ccccc2n(CC)c1=O,5.5,-1.2,14.5,-4.4,-62.3,11.8,.,.
Cc1cc2ccccc2cc1C(=O)c1ccccc1,.,.,.,0.1,.,.,.,.
N#Cc1c(SCC(=O)Nc2nccs2)nc2c(c1-c1ccco1)CCCC2,51.5*,-14.3,13.2,5.1,20.8,-19.8,10.9,.
COc1ccc(-c2cc(-c3cccs3)c(C#N)c(SCC(=O)NCc3ccco3)n2)cc1,56.1*,47.7,.,6.6,-17.1,-90.0,70.1*,51.5*
Cc1ccc(C)c(S(=O)(=O)NC(C)CCc2ccccc2)c1 (centres undefined),14.0,-6.2,13.1,-0.6,-15.6,-9.8,.,.
CN(C)C1CCN(Cc2cc(COCc3ccccc3)c3cccnc3c2O)C1 (centres undefined),67.3*,25.4,.,57.0*,.,-60.6,71.3*,32.8
COc1cccc(OC)c1C(=O)Nc1cc(C)nn1-c1nc2ccccc2[nH]1,77.2*,23.1,-37.2,15.4,-7.7,25.5,54.0*,63.3*
CCCCn1c(SCC(=O)Nc2nccs2)nc2ccccc2c1=O,64.8*,-1.2,-1.4,11.3,-16.7,1.2,3.6,.
O=c1[nH]c(N2CCCCC2)nc2ncn(Cc3ccccc3)c12,-7.9,-8.5,-6.1,-18.5,-8.2,15.1,.,.
O=[N+]([O-])c1cc2cccnc2c2ncccc12,21.8,-3.8,-10.6,0.9,17.8,-33.9,.,.
CCOC(=O)c1sc(NC(=O)CSc2ccccn2)c(C#N)c1C,74.2*,8.9,46.2,-7.5,-15.6,7.6,22.9,.
COc1ccc(CCNC(=O)[C@H](C)N2C(=O)N3CCc4c([nH]c5ccccc45)[C@@]3(C)C2=O)cc1OC,13.4,4.3,34.0,-2.1,-4.2,8.4,.,.
Cc1cc(NC(=O)C2CCCC2)n(-c2nc3ccccc3[nH]2)n1,53.5*,9.8,8.4,2.5,-2.4,-4.9,40.9*,62.6*
Cc1nc(SCC(=O)Nc2ccccc2C(F)(F)F)c2c(=O)n(C)c(=O)n(C)c2n1,95.0*,2.2,.,-0.3,-47.4,-11.4,1.8,.
O=C(NN=Cc1ccc(O)cc1O)c1ccccc1NS(=O)(=O)c1cccs1,55.0*,7.1,.,19.2,.,6.3,37.9,46.6*
COc1ccc(-c2nc(N)ncc2-c2ccccc2)c(O)c1,46.1,10.4,33.7,0.1,-18.5,1.4,.,.
